Test [1] has as its target Cellular tumor antigen p53 (Homo sapiens) (UniProt P04637). Description: Primary qHTS for small molecule compounds that upregulate eGFP-tagged delta133p53alpha (in N-terminal) cells. (AID 2060322). Further: nearly all actives have a fitted effect of over 75% in size. Further: potency means the concentration at half of the fitted maximal effect.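 On activation: series mostly up to about 56 µM; 0% = DMSO vehicle and 100% = reference activator.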 Particulars: NCI-H358 eGFP-delta133p53alpha fluorescence, 24 h; activation: active compounds read high. In outline:
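NCI-H358 cells pre-induced 24 h with 10 ng/ml doxycycline to express N-terminal eGFP-delta133p53alpha, then dosed 24 h at 37C without doxycycline; fixed, Hoechst-stained, GFP intensity by laser scanning cytometry, normalized to DMSO (0%) and 57.5 uM 5-azacytidine (100%).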
Background: Quantitative high-throughput screening tests each substance at several concentrations.

Test [2] concerns the target Aldehyde dehydrogenase, mitochondrial (Homo sapiens) (UniProt P05091). Description: qHTS for Inhibitors of the Aldehyde Dehydrogenase Family (ALDH2) Primary screen (AID 2061308).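 Further: plate controls were vehicle for no effect and reference inhibitor for full effect; nearly all actives have a fitted effect of over 55% in size.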
Test [3] addresses Retinaldehyde dehydrogenase 3 (Homo sapiens) (UniProt P47895). Description: qHTS for Inhibitors of the Aldehyde Dehydrogenase Family (ALDH1A3) Primary screen (AID 2061315).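 Further: plate controls were DMSO vehicle for no effect and reference inhibitor for full effect.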
Test [4] is described as follows: BET inhibitor-based combinations targeting novel dependencies in MECOM-rearranged (r) AML: SET-2 cell line (AID 2202231). Further: nearly all actives have a fitted effect of over 35% in size. Further: potency means the concentration at half of the fitted maximal effect.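 On viability: plate controls were DMSO treated cells for no effect and wells without cells for full effect.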 The following applies: SET-2 AML cells viability, CellTiter-Glo luminescence, 48 h; viability: active compounds read low, concentration not given here. In outline:
(§1)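 Viability of cells (500 per well) is scored by luminescent CellTiter-Glo at 48 hr post-dosing. Eleven-point titrations are normalized to DMSO and empty controls and reduced to AUC values.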

The nature of test [5]: BET inhibitor-based combinations targeting novel dependencies in MECOM-rearranged (r) AML: OCI-AML3 cell line (AID 2202232). Further: nearly all actives have a fitted effect of over 35% in size. Further: potency means the concentration at half of the fitted maximal effect.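 On viability (% of control): series mostly up to about 46 µM; plate controls were DMSO vehicle wells for no effect and wells without cells for full effect.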 Particulars: Potency: OCI-AML3 viability. The procedure, abridged: as §1
Test [6] is described as follows: BET inhibitor-based combinations targeting novel dependencies in MECOM-rearranged (r) AML: HNT-34 cell line (AID 2202234). Further: nearly all actives have a fitted effect of over 35% in size. Further: potency means the concentration at half of the fitted maximal effect.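 On viability (% of control): plate controls were vehicle wells for no effect and cell-free wells for full effect.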 The procedure, abridged:
(§2)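 Using pin-tool transfer, drugs were added in 11 doses to cells (500/well), incubated 48 hr, and assessed with CellTiter-Glo. Z-AUC is a mean-centring transformation applied separately to each screened line.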

A short description of test [7]: BET inhibitor-based combinations targeting novel dependencies in MECOM-rearranged (r) AML: UCSD-AML1 cell line (AID 2202235). Further: nearly all actives have a fitted effect of over 40% in size. Further: potency means the concentration at half of the fitted maximal effect.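 On viability (% of control): series mostly up to about 46 µM; plate controls were DMSO vehicle wells for no effect and blank wells for full effect.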 In outline: as §2
Test [8] in a line: BET inhibitor-based combinations targeting novel dependencies in MECOM-rearranged (r) AML: AML-191 cell line (AID 2202236; further: nearly all actives have a fitted effect of over 35% in size; further: potency means the concentration at half of the fitted maximal effect;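 on viability (% of control): plate controls were vehicle wells for no effect and wells without cells for full effect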). The procedure, abridged:
as §1

Test [9] in a line: BET inhibitor-based combinations targeting novel dependencies in MECOM-rearranged (r) AML: AML-194 cell line (AID 2202237; further: nearly all actives have a fitted effect of over 40% in size; further: potency means the concentration at half of the fitted maximal effect;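 on viability (% of control): plate controls were vehicle wells for no effect and wells without cells for full effect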). In outline: as §1
Test [10] is described as follows: BET inhibitor-based combinations targeting novel dependencies in MECOM-rearranged (r) AML: MV-4-11 cell line (AID 2202233). Further: nearly all actives have a fitted effect of over 45% in size. Further: potency means the concentration at half of the fitted maximal effect. The procedure, abridged: as §2

Where “and” joins values, the source holds several entries; their conditions need not be identical. Equal values may be shown once. Results filed as inconclusive are left out. Values without a mark were called inactive. Calls of active or inactive are those of the source. The call rests on the fitted dose curve; in most records, active means well fitted curve in the direction sought with a large enough effect; inconclusive means small, poorly fitted or top-dose-only effect, or another doubt; inactive means no such curve, though single readings can be large; an effect the other way counts as inactive or inconclusive.

Data on 16 molecules can be found in PubChem BioAssay (NCATS).

Chain of Cellular tumor antigen p53 (Homo sapiens) (P04637 whole entry, looked up): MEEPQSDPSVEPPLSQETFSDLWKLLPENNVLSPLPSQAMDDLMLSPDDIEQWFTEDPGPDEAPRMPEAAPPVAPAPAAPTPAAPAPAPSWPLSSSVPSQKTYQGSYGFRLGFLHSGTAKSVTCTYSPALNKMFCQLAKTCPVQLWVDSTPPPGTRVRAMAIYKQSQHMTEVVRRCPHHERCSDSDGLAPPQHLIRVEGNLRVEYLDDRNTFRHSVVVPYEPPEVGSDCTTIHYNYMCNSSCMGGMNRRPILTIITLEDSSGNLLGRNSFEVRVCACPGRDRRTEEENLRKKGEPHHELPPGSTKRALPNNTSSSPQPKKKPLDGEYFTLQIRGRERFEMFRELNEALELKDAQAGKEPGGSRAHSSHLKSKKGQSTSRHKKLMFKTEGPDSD

As to `CNC(=O)c1nn(C)c2c1C(C)(C)Cc1cnc(Nc3ccc(N4CCN(C)CC4)cc3)nc1-2`, the Potency in test [1] is 38.5 µM (active) and 9.53 µM (active); in [4], 833 nM (active); in test [5], 5250 nM (active); in test [6], 263 nM (active); in [7], 934 nM (active); in test [8] it was 1180 nM (active). In addition, the Potency in test [9] is 1320 nM (active). Also, the Potency result in [2] and in test [3] was “inactive” throughout.

What is called viability is a read-out of living cells in per cent, often relative to untreated cells. With `CCC(C)n1ncn(-c2ccc(N3CCN(c4ccc(OC[C@H]5CO[C@](Cn6cncn6)(c6ccc(Cl)cc6Cl)O5)cc4)CC3)cc2)c1=O` (some centres undefined), the activation in test [1] was 10% and -7.18% and -11.6%. In addition, the Potency result in [2], in test [3], in [6], in [7] and in test [9] was “inactive” each time. Moreover, the viability in test [4] is 101%. The Potency in test [5] was 6450 nM (active); in [8], 7230 nM (active).

As to `O=C(O)[C@H](CC(=O)N1C[C@H]2CCCC[C@H]2C1)Cc1ccccc1`, the activation in test [1] is 38.3%. The Potency entry in test [2], in test [3], in test [5], in test [6], in [7] and in [8] was “inactive” each time. Besides, the Potency entry in test [9] is “inactive”. Further, the viability in test [4] is 105%.

For `CN[C@@H](C)[C@H]1[C@H](O)C[C@@]2(C)[C@@H]3CC[C@H]4C(C)(C)[C@@H](NC)CC[C@@]45C[C@@]35CC[C@]12C`, the activation in [1] is -17.2% and -1.67%. Moreover, the activity change, negative = inhibition in test [2] was 0.631% [at 11.2 µM]; in test [3], 0.124% [at 11.2 µM]. Moreover, the viability in test [4] was 106%. The viability (% of control) in test [5] was 106% [at 8.46 µM]; in [6] it was 103% [at 8.46 µM]; in [7], 111% [at 8.46 µM]; in test [8] it was 95.8% [at 8.46 µM]; in test [9] it was 117% [at 8.46 µM].

In the case of `CC1(C)CCC(CN2CCN(c3ccc(C(=O)NS(=O)(=O)c4ccc(NCC5CCOCC5)c([N+](=O)[O-])c4)c(Oc4cnc5[nH]ccc5c4)c3)CC2)=C(c2ccc(Cl)cc2)C1`, the activation in test [1] is -10.9%. In addition, the Potency entry in [2] and in [3] was “inactive” throughout. The viability in test [4] is 114%. Also, the Potency was 3720 nM (active) in [5], 118 nM (active) in test [10], 18600 nM (active) in [8] and 4680 nM (active) in test [9].

With `Cc1c(F)cc(C(=O)NC2CC2)cc1-c1c(F)cn2c(C(C)(C)C)nnc2c1F`, in test [1], the activation is -8.93%. Besides, the Potency entry in test [2], in test [3], in test [5], in test [6], in [7] and in test [8] was “inactive” in each case. Also, the Potency entry in [9] is “inactive”. Further, the viability in test [4] is 104%.

Regarding `CC[C@@H]1C(=O)N(C)c2cnc(Nc3ccc(C(=O)NC4CCC(N5CCN(CC6CC6)CC5)CC4)cc3OC)nc2N1C(C)C` (some centres undefined), in test [1], the activation is -21.7%. The Potency entry in test [2] and in test [3] was “inactive” each time. The Potency in test [4] was 148 nM (active); in test [5] it was 59 nM (active); in test [10], 118 nM (active); in [8], 166 nM (active); in test [9] it was 93.4 nM (active).

Consider `C[C@@H]1COCCN1c1cc(=O)n2c(n1)N(Cc1cncc(Cl)c1)[C@H](C(F)(F)F)CC2`, for which the activation in test [1] is -34.6%. In addition, the Potency result in test [2], in test [3], in [5], in test [10] and in test [9] was “inactive” each time. The viability in test [4] is 106%.

With `COc1cc(C(=O)NC2CCN(C)CC2)c(F)cc1Nc1ncc2c(n1)N(C1CCCC1)CC(F)(F)C(=O)N2C`, the activation in test [1] was 17%. Further, the Potency entry in [2] and in test [3] was “inactive” each time. For the same molecule, the Potency was 93.4 nM (active) in [4]; 46.8 nM (active) in test [5]; 105 nM (active) in test [10]; 105 nM (active) in [7]; 83.3 nM (active) in [9].

In the case of `CCCS(=O)(=O)Nc1ccc(F)c(C(=O)c2c[nH]c3ncc(Cl)cc23)c1F`, the activation in [1] is 27.8% and 12.5%. Further, the Potency entry in [2], in test [3], in [5], in [7] and in test [9] was “inactive” in each case. For the same molecule, the Potency was 16600 nM (active) in [4] and 11800 nM (active) in test [6].

For `CC(C)S(=O)(=O)c1ccc2nccc(Nc3ccc4scnc4c3)c2c1`, the activation in test [1] is -14.3%. Further, the Potency entry in test [2], in [3], in test [5], in [8] and in [9] was “inactive” each time. Besides, the viability in test [4] is 95.8%. Besides, the Potency in [6] was 10500 nM (active).

Regarding `CN1C(=O)N[C@@H](Cc2c[nH]c3c(Cl)cccc23)C1=O`, the activation in [1] was -25.9%. In addition, the Potency entry in [2], in test [3], in test [5], in test [6], in [7] and in [8] was “inactive” each time. In [9], the Potency result is “inactive”. For the same molecule, the viability in test [4] was 110%.

Consider `COc1ccc(CCN2CCN(CCCc3ccccc3)CC2)cc1OC`, for which, in test [1], the activation was 20.6% and -1.43%. Also, the Potency result in test [2], in test [3], in test [5], in test [6], in test [7] and in [8] was “inactive” in each case. Further, the Potency result in [9] was “inactive”. Moreover, in test [4], the Potency is 18600 nM (active).

Regarding `N#Cc1ccnc(N2C(=O)CC[C@H]2C(=O)N(c2cncc(F)c2)[C@H](C(=O)NC2CC(F)(F)C2)c2ccccc2Cl)c1`, the activation in test [1] is -19.7% and -8.38%. The Potency result in test [2], in test [3], in test [5], in test [6] and in test [9] was “inactive” in each case. Also, the viability in test [4] is 105%.

Take `CN1C(=O)C(Cc2c[nH]c3ccccc23)NC1=S` (centres undefined): the activation in [1] is 23.7%. The Potency entry in test [2], in test [3], in test [5], in test [6], in test [8] and in test [9] was “inactive” each time. In test [4], the viability was 99.6%.

On to `COc1ncc(-c2ccc3c(Nc4cc(Oc5cc(F)cc(F)c5)cc(C(=O)O)c4)c(S(=O)(=O)NC4CC4)cnc3c2)c(OC)n1`, for which the activation in test [1] was -3.34%. In addition, the Potency entry in test [2], in test [3], in [5], in test [6], in [7] and in test [8] was “inactive” each time. Further, in [9], the Potency result was “inactive”. For the same molecule, the viability in [4] was 110%.
